Experimental data from PubChem BioAssay (NCATS).
Values joined by “and” are separate entries in the source; they are usually repeats but may differ in a detail not shown here. Equal values may be shown once. Records with an inconclusive call do not appear. Where a call stands in place of a potency, no number is given. Active and inactive are the calls of the source. Unless noted, calls follow the shape of the dose curve; as a rule, active = well fitted curve in the direction sought with a large enough effect; inconclusive = small, poorly fitted or top-dose-only effect, or another doubt; inactive = no such curve, though single readings can be large; an effect the other way counts as inactive or inconclusive.

Experiments:
[1] = target: Hexokinase-4 (Homo sapiens) + Glucokinase regulatory protein (Homo sapiens) (UniProt P35557+Q14397); assay: qHTS assay for inhibitors of recombinant human GCK-GKRP interaction: HTRF assay (AID 743207)
Sequence of Hexokinase-4 (Homo sapiens) + Glucokinase regulatory protein (Homo sapiens) (P35557 whole entry, looked up): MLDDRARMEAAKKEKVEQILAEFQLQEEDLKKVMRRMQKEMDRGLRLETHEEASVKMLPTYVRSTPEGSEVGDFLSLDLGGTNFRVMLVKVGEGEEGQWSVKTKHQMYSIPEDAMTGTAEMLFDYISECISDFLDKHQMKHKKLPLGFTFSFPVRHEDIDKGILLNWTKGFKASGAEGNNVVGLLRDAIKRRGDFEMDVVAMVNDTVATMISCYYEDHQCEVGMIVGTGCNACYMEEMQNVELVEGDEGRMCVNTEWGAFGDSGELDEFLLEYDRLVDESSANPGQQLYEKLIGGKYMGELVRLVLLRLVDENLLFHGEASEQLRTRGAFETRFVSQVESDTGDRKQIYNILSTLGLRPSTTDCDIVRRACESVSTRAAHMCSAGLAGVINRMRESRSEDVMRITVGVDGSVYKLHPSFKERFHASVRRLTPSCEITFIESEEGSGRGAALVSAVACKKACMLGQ
Sequence of Hexokinase-4 (Homo sapiens) + Glucokinase regulatory protein (Homo sapiens) (Q14397 whole entry, looked up): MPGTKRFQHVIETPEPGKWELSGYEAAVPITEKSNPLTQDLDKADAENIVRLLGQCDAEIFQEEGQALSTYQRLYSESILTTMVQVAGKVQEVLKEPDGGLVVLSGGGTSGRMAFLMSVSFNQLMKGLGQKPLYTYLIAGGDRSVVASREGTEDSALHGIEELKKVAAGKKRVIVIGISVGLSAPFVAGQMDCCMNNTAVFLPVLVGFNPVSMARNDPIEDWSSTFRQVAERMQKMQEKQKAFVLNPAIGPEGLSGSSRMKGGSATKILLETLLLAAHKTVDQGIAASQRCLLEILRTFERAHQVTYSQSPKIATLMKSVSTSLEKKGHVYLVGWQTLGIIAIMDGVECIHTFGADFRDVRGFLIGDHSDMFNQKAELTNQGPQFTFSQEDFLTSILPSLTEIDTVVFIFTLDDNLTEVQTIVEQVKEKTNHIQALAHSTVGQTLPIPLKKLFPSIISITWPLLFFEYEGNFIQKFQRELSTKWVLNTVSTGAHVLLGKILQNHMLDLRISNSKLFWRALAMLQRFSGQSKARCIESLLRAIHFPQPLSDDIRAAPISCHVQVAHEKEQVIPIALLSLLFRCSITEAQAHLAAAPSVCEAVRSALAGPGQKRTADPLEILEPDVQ
How it was run: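 After 60 min equilibration at room temperature with anti-FLAG XL665 and anti-GST antibodies, FRET ratio (665/615 nm, excitation 320 nm) was read. Proteins: GST-GCK and FLAG-GKRP, each 5 nM, plus 2 uM S6P, pH 7.1 buffer; GCK-free wells define minimum signal.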

[2] = High-throughput drug toxicity screening in the BPDCN cell line Gen2.2 (AID 1224824; call rule not given here;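 also: cells exposed to compounds for 48 h before reading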); settings: Gen2.2 BPDCN cells; at 45.8 µM (top of the series) unless noted
How it was run: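 CellTiter-Glo luminescence read after 48 h compound exposure at 37 C defines viability; percent activity set with DMSO as 100% and bortezomib (9.2 uM final) as 0%. 500 exponentially growing cells per well, RPMI plus 10% FBS.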

[3] = qHTS assay for measurement of the activity of small molecule inhibitors on Zika virus induced Caspase-3 activity in human iPSC derived neural progenitor cells (hNPCs) (AID 1224857); also: nearly all actives have a fitted effect of over 65% in size
How it was run: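 hNPCs seeded 350 cells/well, cultured 16–20 h; compounds added 1 h before ZIKV (2 FFU/cell), 37 C 6 h. Caspase-Glo 3/7 luminescence after 30 min RT; % inhibition from induction scaled to uninfected (0%) and infected (100%) wells.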

[4] = qHTS assay for measurement of the activity of small molecule inhibitors on Zika virus induced Caspase-3 activity in human astrocytoma cells (AID 1224859)
How it was run: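 Luminescence read-out (Caspase-Glo 3/7, 30 min RT) of caspase activity in SNB-19 cells infected 6 h with ZIKV, 2 FFU/cell, after 1 h compound pretreatment; % inhibition from induction normalised to uninfected (0%) and infected (100%) wells.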

[5] = qHTS assay to identify small molecule inhibitors of chordoma cells - UCH-1 (AID 1259355); also: nearly all actives have a fitted effect of over 55% in size
How it was run: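 Seed 800 cells per well; incubate overnight at 37 C, 5% CO2. Add test compounds (15 concentrations), then the auranofin–topoisomerase-agent combination. Incubate 48hr, add CellTiter-Glo, wait 30min, read luminescence.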

[6] = qHTS assay to identify small molecule inhibitors of chordoma cells - UCH-2 (AID 1259356)
[7] = qHTS profiling of the MIPE4 collection as inhibitors of Plasmodium falciparum (DD2) proliferation (AID 743345; call rule not given here); settings: P. falciparum Dd2 in erythrocytes, SYBR Green DNA, 72 h; at 28.5 µM (top of the series) unless noted
How it was run: (§1)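 Erythrocytes infected with P. falciparum (0.3% parasitemia, 2.5% hematocrit) incubated with compounds 72 h at 37 C, 5% CO2. Lysis with saponin/Triton buffer containing SYBR Green I, overnight at room temperature in the dark; DNA fluorescence (485/535 nm) normalised to 0.29 uM artemisinin and DMSO.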

[8] = qHTS Screen of the MIPE 4.0 Collection Against Ewings Sarcoma (RDES) (AID 1259252); also: nearly all actives have a fitted effect of over 35% in size
How it was run: (§2)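 Cells plated in serum-containing RPMI (5% FBS) and treated with compound dilutions for 48 h. Readout luminescent viability; normalization relied on vehicle (no inhibition) and media-only columns (full inhibition).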

[9] = qHTS Screen of the MIPE 4.0 Collection Against Ewings Sarcoma (EW8) (AID 1259255); also: nearly all actives have a fitted effect of over 35% in size; also: potency is read from the fitted curve at half-maximal effect
How it was run: as §2

[10] = qHTS Screen of the MIPE 4.0 Collection Against Ewings Sarcoma (TC32) (AID 1259256); also: nearly all actives have a fitted effect of over 45% in size; also: potency is read from the fitted curve at half-maximal effect
How it was run: as §2

[11] = qHTS profiling of the MIPE4 collection as inhibitors of Plasmodium falciparum (3D7) proliferation (AID 743344; call rule not given here); settings: P. falciparum 3D7 in erythrocytes, SYBR Green DNA fluorescence, 72 h; at 28.5 µM (top of the series) unless noted
How it was run: as §1

[12] = qHTS profiling of the MIPE4 collection as inhibitors of Plasmodium falciparum (DD2) proliferation (Rep 2) (AID 743346; call rule not given here); settings: P. falciparum Dd2 in erythrocytes, SYBR Green DNA, 72 h; at 28.5 µM (top of the series) unless noted
How it was run: as §1

[13] = qHTS profiling of the MIPE4 collection as inhibitors of Plasmodium falciparum (HB3) proliferation (AID 743347; call rule not given here); settings: P. falciparum HB3 in erythrocytes, SYBR Green DNA, 72 h; at 28.5 µM (top of the series) unless noted
How it was run: as §1

[14] = qHTS Screen of the MIPE 4.0 Collection Against Ewings Sarcoma (TC71) (AID 1259253); also: potency is read from the fitted curve at half-maximal effect; nearly all actives have a fitted effect of over 40% in size
How it was run: as §2

[15] = qHTS Assay for Identifying Gametocytocidal Compounds (AID 743244);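 also: actives lower the fluorescent signal which means gametocytes are killed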; settings: P. falciparum 3D7 stage III-V gametocytes, alamarBlue, 72 h; max response: stronger effect = lower value
How it was run: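 P. falciparum 3D7 stage III–V gametocytes (20,000 cells/well) were exposed to compounds for 72 h at 37 °C, 5% CO2. AlamarBlue was then added for 24 h; decreased resorufin fluorescence (Ex 525/Em 598 nm) indicated loss of viability.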

[16] = qHTS assay for cell viability of HEK293 cells (AID 743288); settings: ATP luminescence (CellTiter-Glo), 18 h; max response: stronger effect = lower value; also: nearly all actives have a fitted effect of over 50% in size; also: potency is read from the fitted curve at half-maximal effect
How it was run: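 Total intracellular ATP, measured with a luciferase-coupled reagent, indicates the number of viable HEK293 cells. Exposure to test chemicals lasts 18 h at 37 C in 1,536-well format at 2,000 cells/well.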

For `CCOC(=O)Nc1ccc(NCc2ccc(F)cc2)nc1N`, the Potency [1] was “inactive”, the cell viability, % of control (lower = more cytotoxic) [2] was 166% and the Potency [3] was “inactive”. The Potency [4] was “inactive”, the Potency [5] was “inactive” and the outcome [6] was “inactive”.

With `CC[N+](CC)(CC)CCOc1cccc(OCC[N+](CC)(CC)CC)c1OCC[N+](CC)(CC)CC` the Potency [1] was “inactive”, the parasite growth remaining, % of DMSO control (lower = more inhibition) [7] was 104% and the cell viability, % of control (lower = more cytotoxic) [2] was 124%. The Potency [3] was “inactive”, the Potency [4] was “inactive” and the Potency [8] was “inactive”. For the same compound, the Potency [9] was “inactive”, the Potency [10] was “inactive” and the Potency [5] was “inactive”. The outcome [6] was “inactive”.

For `CCCNCC(O)COc1ccccc1C(=O)CCc1ccccc1` (stereo unspecified), the Potency [1] was “inactive”, the parasite growth, % of DMSO control [11] was 5.54% and the parasite growth remaining, % of DMSO control (lower = more inhibition) [7] was 6.97%. The parasite growth, % of control (lower = inhibition) [12] was 15.6%, the growth, % of control [13] was 6.85% and the cell viability, % of control (lower = more cytotoxic) [2] was 6.23%. For the same compound, the Potency [3] was “inactive”, the Potency [4] was “inactive” and the Potency [14] was 14.8 µM (active). The Potency [9] was 20.9 µM (active), the Potency [5] was “inactive” and the outcome [6] was “inactive”.

For `OCCN(CCO)c1nc(N2CCCCC2)c2nc(N(CCO)CCO)nc(N3CCCCC3)c2n1`, the max response [15] was 7.4% (inactive), the parasite growth, % of control (lower = inhibition) [12] was 36.9% and the cell viability, % of control (lower = more cytotoxic) [2] was 130%. For the same compound, the Potency [3] was “inactive”, the Potency [4] was “inactive” and the outcome [6] was “inactive”.

With `CC(COc1ccccc1)N(CCCl)Cc1ccccc1` (stereo unspecified) the Potency [1] was “inactive”, the Potency [16] was 35.5 µM (active) and the parasite growth, % of DMSO control [11] was 90.3%. It also gave a parasite growth remaining, % of DMSO control (lower = more inhibition) [7] of 26.2%, a parasite growth, % of control (lower = inhibition) [12] of 27% and a cell viability, % of control (lower = more cytotoxic) [2] of 82.3%. For the same compound, the Potency [3] was “inactive”, the Potency [4] was “inactive” and the Potency [8] was “inactive”. The Potency [9] was “inactive”, the Potency [10] was “inactive” and the Potency [5] was “inactive”. For the same compound, the outcome [6] was “inactive”.

For `O=C(c1ccc(F)cc1)C1CCN(CCn2c(=O)[nH]c3ccccc3c2=O)CC1`, the Potency [1] was “inactive”, the parasite growth, % of DMSO control [11] was 109% and the parasite growth remaining, % of DMSO control (lower = more inhibition) [7] was 19.2%. It also gave a parasite growth, % of control (lower = inhibition) [12] of 104%, a growth, % of control [13] of 61.3% and a cell viability, % of control (lower = more cytotoxic) [2] of 216%. The Potency [3] was “inactive”, the Potency [4] was “inactive” and the Potency [8] was “inactive”. The Potency [10] was “inactive”, the Potency [5] was “inactive” and the outcome [6] was “inactive”.

With `O=C(CCCN1CCC(O)(c2ccc(Cl)cc2)CC1)c1ccc(F)cc1` the max response [16] was -20.6% (inactive), the cell viability, % of control (lower = more cytotoxic) [2] was 58.3% and the Potency [3] was “inactive”. The Potency [4] was “inactive”, the Potency [10] was 20.9 µM (active) and the Potency [5] was “inactive”. For the same compound, the outcome [6] was “inactive”.

With `CC12CC3CC(C)(C1)CC(N)(C3)C2` the Potency [1] was “inactive”, the parasite growth, % of DMSO control [11] was 176% and the parasite growth remaining, % of DMSO control (lower = more inhibition) [7] was 23.6%. For the same compound, the parasite growth, % of control (lower = inhibition) [12] was 122%, the growth, % of control [13] was 512% and the cell viability, % of control (lower = more cytotoxic) [2] was 26.5%. The Potency [3] was “inactive”, the Potency [4] was “inactive” and the Potency [8] was “inactive”. The Potency [9] was “inactive”, the Potency [10] was “inactive” and the outcome [6] was “inactive”.

With `NCCS(=O)(=O)O` the Potency [1] was “inactive”, the max response [15] was -8.78% (inactive) and 22.4% (inactive) and the max response [16] was 10.5% (inactive). The parasite growth, % of DMSO control [11] was 102%, the parasite growth remaining, % of DMSO control (lower = more inhibition) [7] was 102% and the parasite growth, % of control (lower = inhibition) [12] was 90.9%. For the same compound, the growth, % of control [13] was 110%, the cell viability, % of control (lower = more cytotoxic) [2] was 573% and the Potency [3] was “inactive”. The Potency [4] was “inactive”, the Potency [8] was “inactive” and the Potency [5] was “inactive”. The outcome [6] was “inactive”.
